Data published in PubChem BioAssay.
Calls of active or inactive are those of the source. No rule for the calls is given here. Where a SMILES comes first, the peptide text is derived from it. The star is where a group is joined. Boc = CC(C)(C)OC(=O)*

Molecular target: Pantothenate synthetase (Mycobacterium tuberculosis (strain ATCC 25618 / H37Rv)) (UniProt P9WIL5)
Assay: Recombinant Mtb pantothenate synthetase (PanC) inhibitors, coupled enzyme, confirmatory (AID 375);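 also: 0% = full reaction with vehicle and 100% = no enzyme background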
Conditions: coupled enzyme assay; at 10 µM, active compounds read high

Pantothenate synthetase (Mycobacterium tuberculosis (strain ATCC 25618 / H37Rv)), sequence (P9WIL5 whole entry, looked up): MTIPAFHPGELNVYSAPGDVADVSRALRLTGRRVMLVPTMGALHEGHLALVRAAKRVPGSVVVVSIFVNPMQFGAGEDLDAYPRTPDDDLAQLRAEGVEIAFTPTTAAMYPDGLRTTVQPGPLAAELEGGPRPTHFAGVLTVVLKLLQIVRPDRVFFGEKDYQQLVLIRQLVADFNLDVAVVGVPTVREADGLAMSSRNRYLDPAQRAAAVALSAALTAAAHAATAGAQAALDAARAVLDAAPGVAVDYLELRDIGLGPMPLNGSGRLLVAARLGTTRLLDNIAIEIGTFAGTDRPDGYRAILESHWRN

**Q.** For `CCOc1ccc(N(CC(=O)NC2CCCC(C)C2C)S(=O)(=O)c2c(C)noc2C)cc1` (stereo unspecified), which inhibition is on record?
**A.** 2% (inactive)

**Q.** Which inhibition does the source give for `COc1ccc(C2c3c(-c4ccccc4O)n[nH]c3C(=O)N2CCc2ccc(OC)c(OC)c2)cc1` (stereo unspecified) here?
**A.** 0% (inactive)

**Q.** With `CC(NC(=O)OC(C)(C)C)C(=O)N1CCCC1C(=O)NC(Cc1ccccc1)C(N)=O` (stereo not drawn) (Boc-Ala-Pro-Phe-NH2; configuration not given here) as the molecule, how does the inhibition read?
**A.** 7% (inactive)

**Q.** For `O=C(Nc1ccc(Br)c2cccnc12)c1ccc(Cn2cc(Cl)cn2)o1`, which inhibition is on record?
**A.** 1% (inactive)

**Q.** Which inhibition does the source give for `COC(=O)c1cc(NC(=O)C2CC=CCC2C(=O)O)cc(C(=O)OC)c1` (stereo unspecified) here?
**A.** 3% (inactive)

**Q.** For `Cc1ccc2cc(C#N)c(N3CCCC3)nc2c1C`, which inhibition is on record?
**A.** 4% (inactive)

**Q.** How did the inhibition turn out when `O=C(O)c1ccc2noc(-c3ccccc3)c2c1` was run?
**A.** 0% (inactive)

**Q.** How did the inhibition turn out when `CCOC(=O)c1ccc2ncc(C(=O)OCC)c(NCCN(C)C)c2c1` was run?
**A.** 0% (inactive)

**Q.** `CCN(CC)CCCN1C(=O)C(O)=C(C(C)=O)C1c1cccc(OC)c1` (stereo unspecified) was tested. Which inhibition did it give?
**A.** 0% (inactive)

**Q.** With `COC(=O)c1cc(S(=O)(=O)N2CCOCC2)c(N2CCOCC2)cc1N1CCOCC1` as the molecule, how does the inhibition read?
**A.** 2% (inactive)

**Q.** `C=C(C)Cn1c(N2CCN(CC)CC2)nc2c1c(=O)[nH]c(=O)n2C` was tested. Which inhibition did it give?
**A.** 0% (inactive)

**Q.** `COc1ccc(S(=O)(=O)N2CCN(C3CCCCCCC3)CC2)cc1` was tested. Which inhibition did it give?
**A.** 1% (inactive)

**Q.** `CN1CCN(CC(=O)N2c3ccccc3C(C)(c3ccccc3)CC2(C)C)CC1` (stereo unspecified) was tested. Which inhibition did it give?
**A.** 0% (inactive)

**Q.** With `Cn1c(CNc2nc(-c3ccccc3)cs2)nnc1SCC(=O)N1CCc2ccccc21` as the molecule, how does the inhibition read?
**A.** 0% (inactive)

**Q.** Which inhibition does the source give for `CCOc1ccc(S(=O)(=O)Nc2ccc(Cl)cn2)c(C)c1C` here?
**A.** 0% (inactive)

**Q.** Which inhibition does the source give for `CC(=O)Nc1ccccc1OCC(=O)c1cc(C)n(Cc2cccs2)c1C` here?
**A.** 0% (inactive)

**Q.** With `CNC(=O)c1ccccc1NC(=O)c1c(O)c2c([nH]c1=O)CCCC2` as the molecule, how does the inhibition read?
**A.** 7% (inactive)

**Q.** `Nc1nc(C(=O)N2CCOCC2)nn1S(=O)(=O)c1ccc(Cl)cc1` was tested. Which inhibition did it give?
**A.** 0% (inactive)

**Q.** For `Cn1c2c(c(=O)n(C)c1=O)C(c1cccc(Br)c1)C1C(=O)c3ccccc3C1=N2` (stereo unspecified), which inhibition is on record?
**A.** 9% (inactive)

**Q.** How did the inhibition turn out when `OCCn1c(CSc2nnc(-c3ccco3)n2-c2ccccc2)nc2ccc(Cl)cc21` was run?
**A.** 2% (inactive)

**Q.** How did the inhibition turn out when `COc1ccc(-c2noc(-c3ccccc3C(=O)Nc3cccnc3)n2)cc1` was run?
**A.** 0% (inactive)
